# In the supplement of paper PMC9492666:
# Counter-ions that a name gives are not always drawn.
# How the values were obtained:
# HCC1937 = assay: relative cell viability, compound + erastin, vs DMSO (fraction of DMSO control); higher = less growth inhibition; details: 72 h
# MDA-MB-231 = assay: as above; details: 72 h
# 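Further: viability read by CCK-8 kit in 96-well plates, part of a combination screen pairing lipid-metabolism-targeting compounds with erastin.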
Compound,relative cell viability (HCC1937),relative cell viability (MDA-MB-231)
O=C1/C(=C/c2cccs2)CC/C1=C\c1cccs1 + CCOc1ccccc1-n1c(C(C)N2CCN(C(=O)COc3ccc(Cl)cc3)CC2)nc2ccccc2c1=O [erastin],0.514,0.658
COC(=O)c1cc(Cl)c(O)c(S(=O)(=O)Nc2cc(-c3ccccc3)c(F)cc2F)c1 + CCOc1ccccc1-n1c(C(C)N2CCN(C(=O)COc3ccc(Cl)cc3)CC2)nc2ccccc2c1=O [erastin],0.728,0.806
C/C=C/c1cc(OC)c(OC)cc1OC [alpha-Asarone] + CCOc1ccccc1-n1c(C(C)N2CCN(C(=O)COc3ccc(Cl)cc3)CC2)nc2ccccc2c1=O [erastin],0.594,0.774
CN(CCOc1ccc(CC2SC(=O)NC2=O)cc1)c1ccccn1 (stereo unspecified) [Rosiglitazone HCl] + CCOc1ccccc1-n1c(C(C)N2CCN(C(=O)COc3ccc(Cl)cc3)CC2)nc2ccccc2c1=O [erastin],0.619,0.774
CCC(CC)CC1(C(=O)Nc2ccccc2SC(=O)C(C)C)CCCCC1 [Dalcetrapib] + CCOc1ccccc1-n1c(C(C)N2CCN(C(=O)COc3ccc(Cl)cc3)CC2)nc2ccccc2c1=O [erastin],0.737,0.839
CC(C)=CCC[C@](C)(O)[C@H]1CC[C@]2(C)[C@@H]1[C@H](O)C[C@@H]1[C@@]3(C)CC[C@H](O)C(C)(C)[C@@H]3[C@@H](O[C@@H]3O[C@H](CO)[C@@H](O)[C@H](O)[C@H]3O)C[C@]12C [Ginsenoside Rh1] + CCOc1ccccc1-n1c(C(C)N2CCN(C(=O)COc3ccc(Cl)cc3)CC2)nc2ccccc2c1=O [erastin],0.679,0.663
COc1c(/C=C/C(=O)c2ccc(O)cc2)ccc(O)c1CC=C(C)C + CCOc1ccccc1-n1c(C(C)N2CCN(C(=O)COc3ccc(Cl)cc3)CC2)nc2ccccc2c1=O [erastin],0.58,0.749
Oc1ccc2c(c1)OCO2 [Sesamol] + CCOc1ccccc1-n1c(C(C)N2CCN(C(=O)COc3ccc(Cl)cc3)CC2)nc2ccccc2c1=O [erastin],0.489,1.02
CC(c1cc2ccccc2s1)N(O)C(N)=O (stereo unspecified) [Zileuton] + CCOc1ccccc1-n1c(C(C)N2CCN(C(=O)COc3ccc(Cl)cc3)CC2)nc2ccccc2c1=O [erastin],0.847,0.595
Cc1cc([N+](=O)[O-])ccc1NS(=O)(=O)c1cc(Cl)ccc1Cl + CCOc1ccccc1-n1c(C(C)N2CCN(C(=O)COc3ccc(Cl)cc3)CC2)nc2ccccc2c1=O [erastin],0.585,0.616
Cc1c(C(=O)Nc2ccc(CO)cc2)nnn1Cc1ccc(Cl)c(Cl)c1 + CCOc1ccccc1-n1c(C(C)N2CCN(C(=O)COc3ccc(Cl)cc3)CC2)nc2ccccc2c1=O [erastin],0.684,0.733
CN1c2ccccc2C(=O)Nc2cnc(Nc3ccc(N4CCC(O)CC4)cc3)nc21 + CCOc1ccccc1-n1c(C(C)N2CCN(C(=O)COc3ccc(Cl)cc3)CC2)nc2ccccc2c1=O [erastin],0.205,0.644
CCN(CC)Cc1ccc(C(=O)N(CCc2ccccc2OC)[C@@H]2CCNC2)cc1 + CCOc1ccccc1-n1c(C(C)N2CCN(C(=O)COc3ccc(Cl)cc3)CC2)nc2ccccc2c1=O [erastin],0.872,0.726
COc1ccc(-c2cc(=O)c3c(O)c(OC)c(O)cc3o2)cc1OC [Eupatilin] + CCOc1ccccc1-n1c(C(C)N2CCN(C(=O)COc3ccc(Cl)cc3)CC2)nc2ccccc2c1=O [erastin],0.431,0.617
O=S(=O)(c1ccccc1)N(CC(F)(F)F)c1ccc(C(O)(C(F)(F)F)C(F)(F)F)cc1 + CCOc1ccccc1-n1c(C(C)N2CCN(C(=O)COc3ccc(Cl)cc3)CC2)nc2ccccc2c1=O [erastin],0.835,0.45
O=C(Nc1ccncc1)c1cc([N+](=O)[O-])ccc1Cl + CCOc1ccccc1-n1c(C(C)N2CCN(C(=O)COc3ccc(Cl)cc3)CC2)nc2ccccc2c1=O [erastin],0.47,0.726
CCCc1c(OCCCOc2ccc(OCC(=O)O)cc2)ccc(C(C)=O)c1O + CCOc1ccccc1-n1c(C(C)N2CCN(C(=O)COc3ccc(Cl)cc3)CC2)nc2ccccc2c1=O [erastin],0.752,0.833
C[C@@H]1OCC2(CCN(c3cnc(Sc4ccnc(N)c4Cl)c(N)n3)CC2)[C@@H]1N + CCOc1ccccc1-n1c(C(C)N2CCN(C(=O)COc3ccc(Cl)cc3)CC2)nc2ccccc2c1=O [erastin],0.553,0.732
